Laboratory results published in PubChem BioAssay (NCATS).
Results filed as inconclusive are left out. Entries that show only a call come without a potency. A number with no mark means an inactive call. Active and inactive are the calls of the source. Calls come from the whole dose curve; as a rule, active = well fitted curve in the direction sought with a large enough effect; inconclusive = small, poorly fitted or top-dose-only effect, or another doubt; inactive = no such curve, though single readings can be large; an effect the other way counts as inactive or inconclusive.

Assays:
[1] = molecular target: Aldehyde dehydrogenase, mitochondrial (Homo sapiens) (UniProt P05091); experiment: qHTS for Inhibitors of the Aldehyde Dehydrogenase Family (ALDH2) Primary screen (AID 2061308); note: nearly all actives have a fitted effect of over 55% in size
[2] = molecular target: Retinaldehyde dehydrogenase 3 (Homo sapiens) (UniProt P47895); experiment: qHTS for Inhibitors of the Aldehyde Dehydrogenase Family (ALDH1A3) Primary screen (AID 2061315)

SMILES	Potency [1]	Potency [2]	activity change, negative = inhibition [1]	activity change, negative = inhibition [2]
COc1ccc(S(=O)(=O)N2CCN(C(=O)C3COc4ccccc4O3)CC2)cc1 (configuration not stated)	inactive	inactive	–	–
O=C(Nc1ccc(-n2ccnc2)c(F)c1)Nc1nnc(-c2ccncc2)s1	inactive	inactive	–	–
CCCn1c(C)nc2c(NC(C)CCCN(CC)CC)nc(C)nc21 (configuration not stated)	inactive	inactive	–	–
CC(=O)Nc1sc2c(c1-c1ccc3c(c1)OCCCO3)CCNC2	inactive	inactive	–	–
COc1cc(O)c(C(CC(=O)N2CCOCC2)c2ccc3c(c2)OCO3)c(OC)c1 (configuration not stated)	inactive	inactive	–	–
Fc1ccc(-c2ccc(Nc3nc(-c4ccncc4)nc4ccccc34)cc2F)c(Cl)c1	inactive	inactive	–	–
Cc1cc(C)c(-c2nnc(NC(=O)Nc3ccc4ccccc4c3)s2)c(C)c1	inactive	inactive	–	–
Cc1cc(C)nc(NC(=S)N2CCN(c3ccc4ccccc4n3)CC2)c1	inactive	inactive	–	–
COc1ccc(NC(=S)N2CCN(c3cccc(C(F)(F)F)c3)CC2)nc1	inactive	inactive	–	–
Cc1ccc(S(=O)(=O)Nc2ccccc2C(=O)Nc2nc(-c3ccccc3)c(Br)s2)cc1	inactive	inactive	–	–
Cc1noc(-c2ccc(-c3ccc(CC(=O)O)cc3)cc2)c1NC(=O)O[C@H](C)c1ccccc1Cl	inactive	inactive	–	–
CC1(C)CC[C@]2(C(=O)O)CC[C@]3(C)C(=CCC4[C@@]5(C)CC[C@H](O[C@@H]6O[C@H](C(=O)O)[C@@H](O)[C@H](O[C@@H]7O[C@H](CO)[C@H](O)[C@H](O)[C@H]7O)[C@H]6O[C@@H]6O[C@H](CO)[C@@H](O)[C@H](O)[C@H]6O)C(C)(C)C5CC[C@]43C)[C@@H]2C1 (some centres not stated)	–	–	-3.97% [at 11.2 µM]	11.9% [at 11.2 µM]
O=C(Nc1cccc(C(F)(F)F)c1)Nc1nnc(-c2ccncc2)s1	inactive	inactive	–	–
Cc1ccc(NC(=O)c2ccncc2NS(=O)(=O)c2ccc(C)cc2)cc1	inactive	inactive	–	–
O=C(CNC(=O)C1CCCCC1)OC(C(=O)Nc1cc(C(F)(F)F)ccc1Cl)c1ccccc1 (configuration not stated)	inactive	inactive	–	–
Cn1nnnc1Sc1ncnc2scc(-c3ccc(N)cc3)c12	inactive	inactive	–	–
CCC(=O)NC(C)c1cc(Cl)c2cccnc2c1O (configuration not stated)	inactive	inactive	–	–
CC(=O)NC(c1ccco1)c1cc(F)c2cccnc2c1O (configuration not stated)	inactive	inactive	–	–
Cc1ccc(NS(=O)(=O)c2ccc3c(c2)CCC(=O)N3)cc1	inactive	inactive	–	–
COc1cccc(C2c3c(ncn(-c4ccccc4)c3=N)Oc3ccc4ccccc4c32)c1OC (configuration not stated)	inactive	inactive	–	–
Cc1c(C(=O)NCC2CCCO2)[nH]c2c1C(=O)CCC2 (configuration not stated)	inactive	inactive	–	–
